PubChem BioAssay (Tox21)
“And” between values parts separate entries of the source, which are not always exact repeats. Equal values may be shown once. Inconclusive results are not listed. A number with no mark means an inactive call. The source made the active and inactive calls. The call rests on the fitted dose curve.

Assay: qHTS assay to identify small molecule antagonists of the estrogen receptor alpha (ER-alpha) signaling pathway using the BG1 cell line (AID 743080);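 further: BG1 cells stimulated with 17beta-estradiol alongside compound; nearly all actives have a fitted effect of over 25% in size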
Settings: BG1Luc4E2 ERE-luciferase antagonist mode, luminescence; series mostly up to 70.3 µM; activity change, negative = inhibition: at the top concentration
Description: National Center for Advancing Translational Sciences [NCATS]
NIH Chemical Genomics Center [NCGC]
U.S. Environmental Protection Agency [EPA]
National Institutes of Environmental Health Sciences [NIEHS]
National Toxicology Program [NTP]
U.S. Food and Drug Administration [FDA]
Estrogen receptor (ER), a nuclear hormone receptor, plays an important role in development, metabolic homeostasis and reproduction. Endocrine disrupting chemicals (EDCs) and their interactions with steroid hormone receptors like ER causes disruption of normal endocrine function. Therefore, it is important to understand the effect of environmental chemicals on the ER signaling pathway. To identify ER antagonists, BG1-Luc-4E2 cell line (provided by Dr. Michael Denison from University of California) has been used to screen the Tox21 10K compound library. BG1Luc4E2 cell line endogenously expresses full-length ER-alpha and is stably transfected with a plasmid containing four estrogen responsive elements (ERE) upstream of a luciferase reporter gene.
Tox21 Assay Protocol Summary:
BG1-Luc-4E2 cells were cultured in phenol red free assay medium containing 10% charcoal stripped FBS for 5 days before the assay was performed. The cells were dispensed at 4,000 cells/4 uL of assay medium per well into white wall/solid-bottom 1536-well plates using a Multidrop Combi (ThermoFisher Scientific, Waltham, MA) dispenser. The assay plates were incubated at a 37C and 5% CO2 for 24 h, and then 23 nL of compounds dissolved in DMSO, positive controls or DMSO only was transferred to the assay plate using a Pintool station (Kalypsys, San Diego, CA), followed by addition of 1 uL of 17beta-estradiol in assay medium using a Flying Reagent Dispenser (Aurora Discovery, San Diego, CA). After the plates were incubated at 37 C and 5% CO2 for 21.5 h, 1 uL of CellTiter-Fluor reagent (Promega, Madison, WI) of measuring cytotoxicity was added using Flying Reagent Dispenser (FRD) to each well. The assay plates were incubated at 37 C and 5% CO2 for additional 30 min and the fluorescence intensity was quantified by a ViewLux plate reader (PerkinElmer, Shelton, CT). For measuring luciferase reporter gene activity, 4 uL of ONE-Glo reagent (Promega) was added to each plate using an FRD and luminescence was quantified by a ViewLux plate reader after 30 min incubation at room temperature.
On the % scale 0 is the no-effect control and ±100 the full control effect; potency means the concentration at half of the fitted maximal effect.

Row | SMILES | Potency | activity change, negative = inhibition
1 | CN[C@H]1CC[C@@H](c2ccc(Cl)c(Cl)c2)c2ccc(S(N)(=O)=O)cc21 | 68.6 µM (active) | 
2 | Cc1cn([C@H]2C[C@H](O)[C@@H](CO)O2)c(=O)[nH]c1=O |  | 0.466%
3 | CC[C@H]1OC(=O)[C@H](C)C(=O)[C@H](C)[C@@H](O[C@@H]2O[C@H](C)C[C@H](N(C)C)[C@H]2O)[C@](C)(OC)C[C@@H](C)C(=O)[C@H](C)[C@H]2N(CCCCn3cnc(-c4cccnc4)c3)C(=O)O[C@]12C |  | 0.84%
4 | O=C(Cn1cnnn1)N[C@@H]1C(=O)N2C(C(=O)O)=C(CSc3nncs3)CS[C@H]12 | inactive | 
5 | C=CCc1cc(S(=O)(=O)c2ccc(O)c(CC=C)c2)ccc1O | 61.1 µM (active) | 
6 | O=C(O)[C@@H]1C[C@H](CP(=O)(O)O)CCN1 |  | 4.61%
7 | CC[C@@H](C)[C@H](N)C(=O)O |  | 2.12%
8 | CN(Cc1ccccc1)Cc1ccccc1 |  | -5.35%
9 | C=CC1=C(C(=O)O)N2C(=O)[C@@H](NC(=O)/C(=N\O)c3csc(N)n3)[C@H]2SC1 (stereo in doubt) | inactive | 
10 | O=C(CCCN1CCN2CCCC2C1)c1ccc(F)cc1 (stereo not given) |  | 1.54%
11 | O=C(N[C@H](CO)[C@H](O)c1ccc([N+](=O)[O-])cc1)C(Cl)Cl | inactive | 
12 | COC1=C(OC)C(=O)C(C/C=C(\C)CC/C=C(\C)CC/C=C(\C)CC/C=C(\C)CC/C=C(\C)CC/C=C(\C)CC/C=C(\C)CC/C=C(\C)CC/C=C(\C)CCC=C(C)C)=C(C)C1=O | inactive | 
13 | Cc1c(O)c(=O)ccn1C |  | -8.3%
14 | CC(C)C[C@@H](NC(=O)[C@@H](O)[C@H](N)Cc1ccccc1)C(=O)O |  | 13.2%
15 | O=C1CCC(c2ccccc2)(C2CCN(Cc3ccccc3)CC2)C(=O)N1 (stereo not given) |  | 2.64%
16 | COc1cc(/C=C/C(=O)CC(=O)/C=C/c2ccc(O)c(OC)c2)ccc1O | inactive | 
17 | NC(=O)CC[C@@H]1NC(=O)[C@H](Cc2ccccc2)NC(=O)[C@H](Cc2ccc(O)cc2)NC(=O)[C@@H](N)CSSC[C@@H](C(=O)N2CCC[C@H]2C(=O)N[C@@H](CCCN=C(N)N)C(=O)NCC(N)=O)NC(=O)[C@H](CC(N)=O)NC1=O | inactive | 
18 | O=C1c2ccccc2CN2C(=O)c3ccccc3CN12 |  | -8.21%
19 | CO[C@H]1C[C@@H]2CC[C@@H](C)[C@@](O)(O2)C(=O)C(=O)N2CCCC[C@H]2C(=O)O[C@H]([C@H](C)C[C@@H]2CC[C@@H](O)[C@H](OC)C2)CC(=O)[C@H](C)C=C(C)[C@@H](O)[C@@H](OC)C(=O)[C@H](C)C[C@H](C)/C=C/C=CC=C1C | 3.8 nM (active) and 7.5 nM (active) | 
20 | CCCCCCCC[N+](C)(C)CCCCCCCC | 29.8 µM (active) | 

Row | SMILES | Potency | activity change, negative = inhibition
21 | CC(=O)NC[C@H]1CN(c2ccc(N3CCOCC3)c(F)c2)C(=O)O1 |  | 0%
22 | CCCCCCOC(=O)c1cccnc1 |  | -19.8%
23 | C/C=C/C1=C(C(=O)O)N2C(=O)[C@@H](NC(=O)[C@H](N)c3ccc(O)cc3)[C@H]2SC1 |  | 0.931%
24 | CCOC(=O)Cc1ccc(-c2ccccc2)cc1 |  | 7.94%
25 | NC(=O)[C@@H]1CCCN1C(=O)[C@H](Cc1cnc[nH]1)NC(=O)[C@@H]1CCC(=O)N1 |  | 2.2%
26 | CC(C)(O/N=C(\C(=O)N[C@@H]1C(=O)N2C(C(=O)[O-])=C(C[n+]3ccccc3)CS[C@H]12)c1csc(N)n1)C(=O)O |  | 10.3% [at 32.5 µM]
27 | O=P(O)(O)OP(=O)(O)OP(=O)(O)O |  | 5.41%
28 | C[N+]1(CCCCC[N+]2(C)CCCC2)CCCC1 |  | 8.55%
29 | CCCCCCCCCC[N+](C)(CCCCCCCCCC)CCC[Si](OC)(OC)OC |  | 2.88%
30 | CC(C)=CCC/C(C)=C/CC/C(C)=C/CC/C=C(\C)CC/C=C(\C)CCC=C(C)C | inactive | 
31 | CC1(C)CCC(NC(=O)[C@@H](N)CCC(=O)O)CC1 |  | -10.3%
32 | C=CC1=C(C(=O)O)N2C(=O)[C@@H](NC(=O)/C(=N/OCC(=O)O)c3csc(N)n3)[C@H]2SC1 (stereo in doubt) |  | 44.3% [at 32.5 µM]
33 | O=C(O)/C=C/C(=O)Nc1ccc(S(=O)(=O)Nc2nccs2)cc1 |  | 0.721%
34 | COC(=O)C(CN)c1c[nH]c2ccc(OC)cc12 (stereo not given) |  | 4.7%
35 | COC(=O)C[C@](O)(CCCC(C)(C)O)C(=O)O[C@@H]1C(OC)=CC23CCCN2CCc2cc4c(cc2[C@H]13)OCO4 (stereo not given in full) | 0.168 µM (active) | 
36 | CC(C)(C)C(=O)OCC(=O)[C@H]1CC[C@H]2[C@@H]3CCC4=CC(=O)CC[C@]4(C)[C@H]3CC[C@]12C |  | 3.48%
37 | c1ccc(-c2ccc(C(c3ccccc3)n3ccnc3)cc2)cc1 (stereo not given) |  | -8.34%
38 | CCC[C@@H]1C[C@@H](C(=O)N[C@@H]([C@H]2O[C@H](SC)[C@H](OP(=O)(O)O)[C@@H](O)[C@H]2O)[C@H](C)Cl)N(C)C1 | inactive | 
39 | COc1ccc(/C=C/C(=O)Nc2ccccc2C(=O)O)cc1OC | 8.41 µM (active) | 
40 | C=C(Nc1ccc(OCC)cc1)Nc1ccc(OCC)cc1 | inactive | 
